Results: PubChem BioAssay (NCI)
About 83,000 compounds went through this panel and 20% of them were active in at least one assay; those are over-represented in the sample as a whole.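 48-hour exposure, single concentration, 96-well plates; percent growth endpoint where 0 means no net growth. Active: below 10.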 Active and inactive are the calls of the source.

Tests used:
Assay in all cases: NCI-60 one-dose screen, 48 h (100 = growth as untreated, 0 = no growth, -100 = all killed)
Conditions in all cases: 10 µM unless noted
SR leukemia = test system: SR leukemia
RPMI-8226 leukemia = test system: RPMI-8226 leukemia
OVCAR-8 ovarian = test system: OVCAR-8 ovarian
OVCAR-5 ovarian = test system: OVCAR-5 ovarian
OVCAR-4 ovarian = test system: OVCAR-4 ovarian
SK-OV-3 ovarian = test system: SK-OV-3 ovarian
IGROV1 ovarian = test system: IGROV1 ovarian
OVCAR-3 ovarian = test system: OVCAR-3 ovarian
HS 578T breast = test system: HS 578T breast
NCI/ADR-RES ovarian = test system: NCI/ADR-RES ovarian

Measured: growth

CN(C)CC(C)(C)C(=O)/C=C/c1ccccc1
active: SR leukemia -16.5% [25 µM] | RPMI-8226 leukemia -23.4% [25 µM] | OVCAR-8 ovarian -47.1% [25 µM] | OVCAR-5 ovarian -12% [25 µM] | OVCAR-4 ovarian -19.5% [25 µM] | SK-OV-3 ovarian -20.1% [25 µM] | IGROV1 ovarian -16.7% [25 µM] | OVCAR-3 ovarian -18.5% [25 µM] | HS 578T breast -2.87% [25 µM] | NCI/ADR-RES ovarian -9% [25 µM]

CC1CCc2c(C(=O)Nc3ncc(Cc4cccc([N+](=O)[O-])c4)s3)csc2C1 (stereo not given)
inactive: SR leukemia 26.7% | RPMI-8226 leukemia 33% | OVCAR-8 ovarian 26.4% | OVCAR-5 ovarian 34.7% | OVCAR-4 ovarian 39.3% | SK-OV-3 ovarian 21.6% | IGROV1 ovarian 30.7% | HS 578T breast 19.1% | NCI/ADR-RES ovarian 15.6%
active: OVCAR-3 ovarian 1.09%

COc1cc(OC)c(/C=C/C(=O)c2c(OC)cccc2OC)c(OC)c1
inactive: SR leukemia 23.3% | RPMI-8226 leukemia 16.7% | OVCAR-8 ovarian 24.2% | OVCAR-4 ovarian 68.4% | SK-OV-3 ovarian 21.7% | HS 578T breast 88.7%
active: OVCAR-5 ovarian 4.82% | IGROV1 ovarian -1.35% | OVCAR-3 ovarian -42.2% | NCI/ADR-RES ovarian -22.1%

COCCn1cc(-c2csc(-c3cn(C)c4ccc(Br)cc34)n2)c2cccnc21
inactive: SR leukemia 31.3% | RPMI-8226 leukemia 60.7% | OVCAR-8 ovarian 56.3% | OVCAR-5 ovarian 68.3% | OVCAR-4 ovarian 71% | SK-OV-3 ovarian 71.9% | IGROV1 ovarian 80.2% | OVCAR-3 ovarian 80.3% | HS 578T breast 63% | NCI/ADR-RES ovarian 60%

CN(C)c1ccc(-c2c(C#N)c(N)nn2C(=O)c2ccc(NC(=O)c3ccccn3)cc2)cc1
inactive: SR leukemia 98.6% | RPMI-8226 leukemia 95.5% | OVCAR-8 ovarian 98.3% | OVCAR-5 ovarian 95.7% | OVCAR-4 ovarian 105% | SK-OV-3 ovarian 108% | IGROV1 ovarian 79.1% | OVCAR-3 ovarian 102% | HS 578T breast 93.9% | NCI/ADR-RES ovarian 96.4%

COc1ccc(Cc2cnc(NC(=O)c3cc(C)oc3C)s2)cc1
inactive: SR leukemia 14.1% | RPMI-8226 leukemia 51.9% | OVCAR-8 ovarian 45.3% | OVCAR-5 ovarian 53.6% | OVCAR-4 ovarian 58.5% | SK-OV-3 ovarian 49.1% | IGROV1 ovarian 44.6% | OVCAR-3 ovarian 15% | HS 578T breast 24.5% | NCI/ADR-RES ovarian 20.6%

O=C(CSc1oc(-c2ccccc2)nc1S(=O)(=O)c1ccccc1)Nc1ccc(F)cc1
inactive: SR leukemia 83.8% | RPMI-8226 leukemia 55.7% | OVCAR-8 ovarian 88.7% | OVCAR-5 ovarian 87.5% | OVCAR-4 ovarian 67.4% | SK-OV-3 ovarian 95.8% | IGROV1 ovarian 88.9% | OVCAR-3 ovarian 85.7% | HS 578T breast 97.9% | NCI/ADR-RES ovarian 75.3%

Cc1ccc2c(n1)C(=O)C(Br)=C(CC(C)C)C2=O
inactive: SR leukemia 17% | RPMI-8226 leukemia 53% | OVCAR-8 ovarian 97.6% | OVCAR-5 ovarian 102% | OVCAR-4 ovarian 104% | SK-OV-3 ovarian 101% | IGROV1 ovarian 81.5% | OVCAR-3 ovarian 53.1% | HS 578T breast 102% | NCI/ADR-RES ovarian 98.4%

Cc1ccc(CNc2ccc3nc(CCC4CCCCC4)[nH]c3c2)cc1
active: RPMI-8226 leukemia -24.6%
inactive: SR leukemia 12.8% | OVCAR-8 ovarian 56.4% | OVCAR-5 ovarian 57.8% | OVCAR-4 ovarian 11% | SK-OV-3 ovarian 60.3% | IGROV1 ovarian 25.6% | OVCAR-3 ovarian 28.6% | HS 578T breast 55.7% | NCI/ADR-RES ovarian 40.4%

N#Cc1ccc(O)c(C2=NCC(c3ccccc3)O2)c1 (stereo not given)
active: OVCAR-4 ovarian 9.62% | OVCAR-3 ovarian 7.61% | NCI/ADR-RES ovarian 1.45%
inactive: SR leukemia 38% | RPMI-8226 leukemia 33.3% | OVCAR-8 ovarian 19.6% | OVCAR-5 ovarian 84% | SK-OV-3 ovarian 45.3% | IGROV1 ovarian 33.1% | HS 578T breast 77.2%

COc1ccc(/C=C(\C#N)n2nnc3cc(F)c(F)cc32)cc1
inactive: SR leukemia 12.9% | RPMI-8226 leukemia 70.5% | OVCAR-8 ovarian 70.1% | OVCAR-5 ovarian 56.3% | OVCAR-4 ovarian 74% | SK-OV-3 ovarian 69.6% | IGROV1 ovarian 39.7% | OVCAR-3 ovarian 21.5% | HS 578T breast 92.1% | NCI/ADR-RES ovarian 19.6%

O=S(=O)(Nc1ccc(F)cc1F)c1ccc(-c2cnc(C3CC3)o2)cc1
inactive: SR leukemia 10.9% | RPMI-8226 leukemia 18.1% | OVCAR-8 ovarian 38.4% | OVCAR-5 ovarian 51.8% | OVCAR-4 ovarian 46.8% | SK-OV-3 ovarian 45.6% | IGROV1 ovarian 32.6% | OVCAR-3 ovarian 13.4% | HS 578T breast 27.4% | NCI/ADR-RES ovarian 19.4%

O=C(C[C@]1(O)C(=O)Nc2ccccc21)c1cccc(C(F)(F)F)c1
inactive: SR leukemia 96.7% | RPMI-8226 leukemia 88.7% | OVCAR-8 ovarian 95.1% | OVCAR-5 ovarian 81.4% | OVCAR-4 ovarian 91.3% | SK-OV-3 ovarian 75.8% | IGROV1 ovarian 67.6% | OVCAR-3 ovarian 77.9% | HS 578T breast 90.3% | NCI/ADR-RES ovarian 94.7%

O=C1C(=O)N(Cc2ccc(-c3ccccc3)cc2)c2ccc(OC(F)(F)F)cc21
active: SR leukemia 2.04% | RPMI-8226 leukemia -5.6%
inactive: OVCAR-8 ovarian 23.6% | OVCAR-5 ovarian 37.3% | OVCAR-4 ovarian 36.3% | SK-OV-3 ovarian 98.1% | IGROV1 ovarian 36% | OVCAR-3 ovarian 24.7% | HS 578T breast 11.2% | NCI/ADR-RES ovarian 32.6%

O=CN1N=C(c2cccc(Nc3ccnc4cc(Cl)ccc34)c2)CC1c1ccccc1 (stereo not given)
active: SR leukemia 9.69% | SK-OV-3 ovarian 8.25% | OVCAR-3 ovarian -12.9% | HS 578T breast 1.24% | NCI/ADR-RES ovarian 3.37%
inactive: RPMI-8226 leukemia 27.7% | OVCAR-8 ovarian 38% | OVCAR-5 ovarian 36.3% | OVCAR-4 ovarian 41.2% | IGROV1 ovarian 28.9%

Cc1ccc(C)n1-c1ccccc1-n1c(C)ccc1C
inactive: SR leukemia 93.2% | RPMI-8226 leukemia 148% | OVCAR-8 ovarian 102% | OVCAR-5 ovarian 118% | OVCAR-4 ovarian 105% | SK-OV-3 ovarian 109% | IGROV1 ovarian 92.9% | OVCAR-3 ovarian 120% | HS 578T breast 117% | NCI/ADR-RES ovarian 116%

CCN1CCN(C(=O)[C@]23CCC(C)(C)C[C@@H]2C2=CC[C@@H]4[C@@]5(C)CCC(=O)C(C)(C)[C@@H]5CC[C@@]4(C)[C@]2(C)CC3)CC1
inactive: SR leukemia 12.2% | OVCAR-8 ovarian 63% | OVCAR-5 ovarian 72.2% | OVCAR-4 ovarian 50.7% | SK-OV-3 ovarian 70.1% | IGROV1 ovarian 65% | OVCAR-3 ovarian 56.4% | HS 578T breast 40.7% | NCI/ADR-RES ovarian 39.7%
active: RPMI-8226 leukemia 9.86%

O=C(Nc1ccc(Oc2cccc(Cl)c2)c(Cl)c1)c1cccnc1
inactive: SR leukemia 19.9% | RPMI-8226 leukemia 11.9% | OVCAR-8 ovarian 32.1% | OVCAR-5 ovarian 71.2% | OVCAR-4 ovarian 47.8% | SK-OV-3 ovarian 34.3% | IGROV1 ovarian 42.1% | HS 578T breast 31.1% | NCI/ADR-RES ovarian 11.9%
active: OVCAR-3 ovarian 2.66%

CCn1cc(C(=O)O)c(=O)c2cc(F)c(N3CCN(CC(=O)Nc4ccc(S(=O)(=O)Nc5nccc(C)n5)cc4)C(C)C3)c(F)c21 (stereo not given)
inactive: SR leukemia 103% | RPMI-8226 leukemia 109% | OVCAR-8 ovarian 105% | OVCAR-5 ovarian 98.5% | OVCAR-4 ovarian 104% | SK-OV-3 ovarian 113% | IGROV1 ovarian 99.7% | OVCAR-3 ovarian 113% | HS 578T breast 99.6% | NCI/ADR-RES ovarian 107%

O=c1c2cnn(-c3ccccc3)c2n2c(CN3CCOCC3)nnc2n1-c1ccccc1
inactive: SR leukemia 104% | RPMI-8226 leukemia 102% | OVCAR-8 ovarian 100% | OVCAR-5 ovarian 114% | OVCAR-4 ovarian 104% | SK-OV-3 ovarian 88.2% | IGROV1 ovarian 109% | OVCAR-3 ovarian 105% | HS 578T breast 107% | NCI/ADR-RES ovarian 98.8%

O=C1/C(=C\c2ccc3nccnc3c2)SC(=S)N1CCc1ccc(O)cc1
inactive: SR leukemia 68.9% | RPMI-8226 leukemia 68.2% | OVCAR-8 ovarian 98.4% | OVCAR-5 ovarian 102% | OVCAR-4 ovarian 88.1% | SK-OV-3 ovarian 113% | IGROV1 ovarian 94.1% | OVCAR-3 ovarian 101% | HS 578T breast 94.3% | NCI/ADR-RES ovarian 101%

O=C(CN1CCCCC1)Nc1nc(-c2cc3ccccc3oc2=O)cs1
inactive: SR leukemia 89.5% | RPMI-8226 leukemia 106% | OVCAR-8 ovarian 98.3% | OVCAR-5 ovarian 104% | OVCAR-4 ovarian 95.3% | SK-OV-3 ovarian 119% | IGROV1 ovarian 92.9% | OVCAR-3 ovarian 111% | HS 578T breast 93.3% | NCI/ADR-RES ovarian 101%

Clc1ccc2c(NC3CCC(N4CCOCC4)CC3)ccnc2c1 (stereo not given)
inactive: SR leukemia 55.2% | RPMI-8226 leukemia 58.2% | OVCAR-8 ovarian 69.1% | OVCAR-5 ovarian 105% | OVCAR-4 ovarian 56.7% | SK-OV-3 ovarian 81.5% | IGROV1 ovarian 131% | OVCAR-3 ovarian 92.7% | HS 578T breast 83.8% | NCI/ADR-RES ovarian 77.2%

C=CC[Se]C(=O)Cc1c(C)n(C(=O)c2ccc(Cl)cc2)c2ccc(OC)cc12
active: SR leukemia 2.02% | RPMI-8226 leukemia -25.8% | OVCAR-8 ovarian -38.1% | OVCAR-5 ovarian -44.7% | OVCAR-4 ovarian -50.7% | SK-OV-3 ovarian -83% | IGROV1 ovarian 2.4% | OVCAR-3 ovarian -40.6% | HS 578T breast -12.7% | NCI/ADR-RES ovarian -7.75%

CN(C)CCNC(=O)c1ccc(-c2nc3ccc4[nH]ncc4c3c3c2C2CCC3C2)cc1 (stereo not given)
active: SR leukemia 1.91% | RPMI-8226 leukemia -5.84% | SK-OV-3 ovarian 1.15% | HS 578T breast 9.56%
inactive: OVCAR-8 ovarian 20.8% | OVCAR-5 ovarian 96% | OVCAR-4 ovarian 48.6% | IGROV1 ovarian 16.4% | OVCAR-3 ovarian 20.9% | NCI/ADR-RES ovarian 77.7%

CCOC(=O)c1c(NC(=O)c2ccc(Cl)cc2)sc2c(CN(C)C)c(O)ccc12
active: SR leukemia -8.09% | RPMI-8226 leukemia -13%
inactive: OVCAR-8 ovarian 47.7% | OVCAR-5 ovarian 95.2% | OVCAR-4 ovarian 73.5% | SK-OV-3 ovarian 81.6% | IGROV1 ovarian 66.1% | OVCAR-3 ovarian 105% | HS 578T breast 79.2% | NCI/ADR-RES ovarian 73.3%

O=c1c2cccc3c(N4CCCC4)ccc(c32)c2nc3ccccc3n12
inactive: SR leukemia 20.2% | RPMI-8226 leukemia 75.7% | OVCAR-8 ovarian 66% | OVCAR-5 ovarian 106% | OVCAR-4 ovarian 78.8% | SK-OV-3 ovarian 79.1% | IGROV1 ovarian 57.1% | OVCAR-3 ovarian 98.2% | HS 578T breast 67.2% | NCI/ADR-RES ovarian 83%
